# Laboratory results: PubChem BioAssay
# Where “and” joins values, the source holds several entries; their conditions need not be identical. Equal entries are not always repeated. For some assays here: Potency and affinity values are given separately. Calls of active or inactive are those of the source.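 How the source made its calls, unless noted: active means compounds whose cell count with miR-34 switched on is under 0.7 times the count with it off; inactive means the rest.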
# How the values were obtained:
# [1] = circadian clock period modulators, cell-based, LOPAC library, luminescence reporter (AID 2774; call rule not given here;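 further: values are relative to mean of DMSO wells on each plate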); settings: circadian reporter cells, at 7 µM, actives lie on both sides
# [2] = hESC survival regulators, cell-based (AID 493140; call rule not given here;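 further: cells exposed to compounds for four days before counting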); settings: human embryonic stem cell survival screen; stronger effect = higher value
# [3] = liver-stage malaria parasite growth inhibition, primary screen, cell-based, HepG2, luciferase luminescence, HepG2 viability (AID 624349; in the data active means parasite load remaining mostly below about 12%, no sharp cut-off; inactive means mostly above about 10%;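 further: 100% = mean of DMSO negative control wells on the same plate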); settings: P. berghei liver stage in HepG2, luciferase luminescence, concentration not given here; parasite load remaining: stronger effect = lower value; viability: measured here: HepG2 viability without parasites
# [4] = tested on: Hepatitis C virus NS3 helicase; test: HCV NS3 helicase inhibitors, primary screen, biochemical, fluorescence polarization, LOPAC1280 library (AID 687035; in the data active means inhibition above about 37%); settings: Purified HCV NS3 helicase, Cy5-dT15 ssDNA binding fluorescence polarization; stronger effect = higher value; concentration not given here
# [5] = Cy5 fluorescence quenching or enhancement artefacts, artefact control for HCV NS3 helicase inhibitor project, biochemical, LOPAC1280 (AID 687037; call rule not given here); settings: Cy5-DNA-NS3h complex fluorescence interference counterscreen
# [6] = differential killing of epithelial or mesenchymal cells, primary screen, imaging, PC-3E GFP, TEM4-18 mCherry, co-culture (AID 1345086;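 active means compounds killing one labelled cell type while sparing the other, by normalised counts and ratio limits, not self-fluorescent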;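 on all read-outs here: cells exposed to compound for 72 h before imaging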;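 on red/green cell ratio (normalised): normalised mesenchymal count divided by normalised epithelial count so high means epithelial killing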); settings: imaging cell counts, at 1 µM; for red/green cell ratio (normalised): actives lie on both sides, counts scaled to control wells, 1 = unselective
# [7] = sensitizers of A549 cells to miR-34 induction, primary screen, imaging, A549 dox-inducible miR-34, nuclei and caspase counts (AID 1347080); settings: A549 miR-34 inducible, Hoechst nuclei count, 48 h
# [8] = phospholipid biosynthesis inhibitors in animal cells, primary screen, cell-based, LOPAC library, screen 4 (AID 1347384; call rule not given here); settings: phospholipid biosynthesis inhibition screen, at 10 µM
# [9] = survival rescue of mitochondrial mutant cells in low glucose, primary screen, MELAS cybrids, Rieske KO mouse fibroblasts, CellTiter-Glo (AID 1508586;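 active means mean z-score across replicates of 1.96 or higher in either the MELAS or the Rieske mutant cell line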;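 further: z relative to plate mean and SD of compound and empty wells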)
# [10] = biological target: NAD(+) hydrolase SARM1 (Homo sapiens) (UniProt Q6SZW1); test: SARM1 TIR NADase inhibitors, cell lysate, NAD-Glo luminescence (AID 1508614;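 active means compound whose remaining NAD level is above about 45 nM, limit read from the data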); settings: SAM-TIR HEK293T lysate NADase, at 1 µM, stronger effect = higher value
# [11] = viability rescue of complex I mutant cybrids, primary screen, cell-based, galactose medium, ATP luminescence (AID 1645843;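 active means z-score of at least 1.8 in each of two replicates, scored against plate mean and spread of sample wells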;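 further: positive z means more ATP and so rescue of galactose-driven cybrid death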); settings: complex I mutant cybrid cells, 72 h, stronger effect = higher value
# [12] = biological target: Mitogen-activated protein kinase 7 (Homo sapiens) (UniProt Q13164); test: ERK5 transactivation activators in reporter cells, primary screen, cell-based, HTS (AID 1508626;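 active means luciferase signal above three times the same-plate solvent-only control wells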;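 further: luciferase driven by Gal4-ERK5 fusion binding five Gal4 sites before minimal TATA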); settings: HeLa Gal4-ERK5 transactivation, 18 h, at 5 µM, stronger effect = higher value
# [13] = polyglutamine-triggered caspase-3 activation inhibitors, cell-based (AID 1583); settings: polyglutamine-induced caspase-3 activation, cell assay; stronger effect = higher value;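 tested at 10 µM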
# [14] = suppressors of polyQ aggregation in yeast, 75Q-TubU reporter (AID 1593); settings: Yeast 75Q polyglutamine aggregation reporter
# [15] = rescue of polyQ-huntingtin neuronal dysfunction in worms, whole organism, C. elegans mechanosensory neurons, N-terminal huntingtin (AID 1599); settings: touch response, stronger effect = higher value
# [16] = inhibitors of mitochondrial cytochrome c release, biochemical, purified mitochondria (AID 1603); settings: stronger effect = lower value;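 further: mouse liver mitochondria challenged with calcium chloride; signal normalized to the plate average as 100%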
# [17] = inhibitors of polyQ protein aggregation (AID 1604); settings: polyglutamine-induced protein aggregation inhibition assay; stronger effect = higher value; tested at 2.5 µM
# [18] = enhancers of glutamate uptake in motor neurons, MN-1 cell line (AID 1612); settings: MN-1 motor neuron cells, stronger effect = higher value;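 further: tested at 1 µM final; 0% = mean of DMSO vehicle wells on each plate; positive means more glutamate uptake than control and negative means less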
# [19] = suppressors of polyglutamine aggregation in yeast, 75Q-TubH (AID 1616); settings: S. cerevisiae 75Q-TubH polyglutamine aggregation suppression; stronger effect = higher value
# [20] = measured here: epithelial PC-3E GFP cell survival
# [21] = measured here: mesenchymal TEM4-18 mCherry cell survival
# [22] = stronger effect = lower value, cell number ratio, induced over uninduced
# [23] = measured here: relative caspase fold change +Dox/-Dox
# [24] = measured here: total cells with miR-34 induction, stronger effect = lower value
# [25] = measured here: total cells without miR-34 induction
# [26] = MELAS cybrid survival, CellTiter-Glo 48 h, stronger effect = higher value
# [27] = Rieske KO mouse fibroblast survival, CellTiter-Glo 72 h
# Sequence of NAD(+) hydrolase SARM1 (Homo sapiens) (Q6SZW1 whole entry, looked up): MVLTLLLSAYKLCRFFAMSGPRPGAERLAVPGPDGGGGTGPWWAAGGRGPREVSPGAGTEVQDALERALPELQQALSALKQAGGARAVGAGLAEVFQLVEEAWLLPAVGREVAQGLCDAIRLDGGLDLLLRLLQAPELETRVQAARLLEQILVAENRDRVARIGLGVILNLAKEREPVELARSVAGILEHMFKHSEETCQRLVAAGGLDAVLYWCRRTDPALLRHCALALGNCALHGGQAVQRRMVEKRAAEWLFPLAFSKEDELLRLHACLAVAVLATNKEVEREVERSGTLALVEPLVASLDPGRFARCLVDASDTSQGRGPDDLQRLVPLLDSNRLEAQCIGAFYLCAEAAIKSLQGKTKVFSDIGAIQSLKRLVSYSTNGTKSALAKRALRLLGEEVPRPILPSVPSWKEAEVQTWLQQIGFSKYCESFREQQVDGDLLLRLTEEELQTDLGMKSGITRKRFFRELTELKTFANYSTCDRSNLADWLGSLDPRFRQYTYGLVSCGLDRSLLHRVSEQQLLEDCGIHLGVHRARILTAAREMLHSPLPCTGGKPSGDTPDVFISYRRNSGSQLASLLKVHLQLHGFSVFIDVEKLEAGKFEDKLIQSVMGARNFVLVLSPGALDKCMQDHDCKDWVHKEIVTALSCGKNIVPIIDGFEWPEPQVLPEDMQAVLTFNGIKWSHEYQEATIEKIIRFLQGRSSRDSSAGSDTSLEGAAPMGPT
# Sequence of Mitogen-activated protein kinase 7 (Homo sapiens) (Q13164 whole entry, looked up, the tested form may be a part): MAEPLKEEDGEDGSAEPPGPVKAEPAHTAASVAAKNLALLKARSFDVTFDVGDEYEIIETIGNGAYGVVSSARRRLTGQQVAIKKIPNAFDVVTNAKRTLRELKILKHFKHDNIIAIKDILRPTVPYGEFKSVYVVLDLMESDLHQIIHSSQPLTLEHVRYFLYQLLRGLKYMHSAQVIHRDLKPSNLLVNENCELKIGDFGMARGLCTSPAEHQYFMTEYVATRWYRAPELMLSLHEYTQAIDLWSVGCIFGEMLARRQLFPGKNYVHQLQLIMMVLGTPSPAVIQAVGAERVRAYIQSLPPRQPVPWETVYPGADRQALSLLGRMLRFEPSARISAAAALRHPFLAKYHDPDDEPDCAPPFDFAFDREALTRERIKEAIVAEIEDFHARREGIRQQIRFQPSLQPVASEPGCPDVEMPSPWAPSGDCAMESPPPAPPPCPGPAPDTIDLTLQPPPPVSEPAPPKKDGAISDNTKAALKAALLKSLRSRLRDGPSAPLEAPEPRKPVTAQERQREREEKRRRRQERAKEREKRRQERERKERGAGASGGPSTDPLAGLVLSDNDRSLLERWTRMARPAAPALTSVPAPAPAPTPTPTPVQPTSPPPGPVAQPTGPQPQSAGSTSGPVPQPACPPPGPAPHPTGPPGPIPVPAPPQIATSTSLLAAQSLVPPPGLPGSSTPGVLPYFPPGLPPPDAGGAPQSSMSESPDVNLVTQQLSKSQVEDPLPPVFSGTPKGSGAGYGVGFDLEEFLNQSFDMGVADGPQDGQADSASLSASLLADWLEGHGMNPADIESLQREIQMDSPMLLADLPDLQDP
compound,measurement,setting,value
c1ccc(C2CN3CCSC3=N2)cc1 (configuration not stated),period change,[1],0.075 h (inactive)
same,survival,[2],5.17 (inactive) and 92.1 (inactive)
same,parasite load remaining,[3],183% (inactive) and 71.5% (inactive)
same,viability,[3],108% and 76.2%
same,inhibition,[4],-2% (inactive)
same,fluorescence ratio (interference),[5],1 (inactive)
same,red/green cell ratio (normalised),[6],1.29 (inactive) and 1 (inactive)
same,normalised cell number,[6]; [20],0.85 and 1.04
same,normalised cell number,[6]; [21],1.1 and 1.05
same,fold change,[7]; [22],0.894 (inactive) and 0.914 (inactive) and 0.823 (inactive)
same,fold change,[7]; [23],2.54 and 0.996 and 1.2
same,cell count,[7]; [24],8980 and 9120 and 8770
same,cell count,[7]; [25],10000 and 9980 and 10700
same,outcome,[8],inactive
same,z-score,[9]; [26],0.49 (inactive)
same,z-score,[9]; [27],0.36
same,remaining NAD,[10],10 nM (inactive)
same,z-score,[11],0.64 (inactive)
OC[C@@H](O)[C@H](O)[C@@H](O)[C@H](O)CO,red/green cell ratio (normalised),[6],1.12 (inactive)
same,normalised cell number,[6]; [20],0.97
same,normalised cell number,[6]; [21],1.08
same,fold change,[7]; [22],0.853 (inactive)
same,fold change,[7]; [23],0.862
same,cell count,[7]; [24],7670
same,cell count,[7]; [25],9000
COc1cc([C@@H]2c3cc4c(cc3[C@H](O)C3COC(=O)[C@@H]32)OCO4)cc(OC)c1OC (some centres not stated),period change,[1],0.2 h (inactive)
same,inhibition,[4],-3% (inactive)
same,fluorescence ratio (interference),[5],1 (inactive)
same,red/green cell ratio (normalised),[6],1.07 (inactive)
same,normalised cell number,[6]; [20],0.17
same,normalised cell number,[6]; [21],0.18
same,fold change,[7]; [22],0.98 (inactive)
same,fold change,[7]; [23],1.04
same,cell count,[7]; [24],1670
same,cell count,[7]; [25],1710
same,outcome,[8],inactive
same,z-score,[11],-0.545 (inactive)
CN1C2CCCC1CC(NC(=O)c1nn(C)c3ccccc13)C2 (configuration not stated),fluorescence ratio (interference),[5],1 (inactive)
same,red/green cell ratio (normalised),[6],0.96 (inactive)
same,normalised cell number,[6]; [20],0.99
same,normalised cell number,[6]; [21],0.95
same,fold change,[7]; [22],0.966 (inactive) and 0.87 (inactive)
same,fold change,[7]; [23],1.65 and 2.43
same,cell count,[7]; [24],10200 and 8870
same,cell count,[7]; [25],10600 and 10200
same,outcome,[8],inactive
same,z-score,[11],-0.44 (inactive) and 0.15 (inactive)
CCC(NC(C)C)C(O)c1ccc(O)c(O)c1 (configuration not stated),period change,[1],0.18 h (inactive)
same,survival,[2],6.67 (inactive)
same,parasite load remaining,[3],55.9% (inactive) and 47.9% (inactive)
same,viability,[3],94.3% and 104%
same,inhibition,[4],-1% (inactive)
same,fluorescence ratio (interference),[5],0.9 (inactive)
same,red/green cell ratio (normalised),[6],1.04 (inactive)
same,normalised cell number,[6]; [20],0.9
same,normalised cell number,[6]; [21],0.93
same,fold change,[7]; [22],1.08 (inactive) and 0.894 (inactive) and 0.889 (inactive)
same,fold change,[7]; [23],0.697 and 1.09 and 4.01
same,cell count,[7]; [24],10800 and 8990 and 12000
same,cell count,[7]; [25],9990 and 10100 and 13500
same,outcome,[8],inactive
same,z-score,[9]; [26],-0.772 (inactive)
same,z-score,[9]; [27],-0.513
same,remaining NAD,[10],10 nM (inactive)
same,luciferase signal,[12],212 AU (inactive)
same,z-score,[11],-1.29 (inactive)
CO[C@@]12[C@@H]3NC3CN1C1=C(C(=O)C(N)=C(C)C1=O)[C@@H]2COC(N)=O (some centres not stated),inhibition,[13],-29.8%
same,score,[14],2
same,rescue above control,[15],0
same,cytochrome c release ratio,[16],1
same,inhibition of aggregation,[17],29.2%
same,glutamate uptake change,[18],0.5%
same,aggregation suppression score,[19],1.38
same,parasite load remaining,[3],0.12% (inactive)
same,viability,[3],22.5%
same,red/green cell ratio (normalised),[6],1.09 (inactive)
same,normalised cell number,[6]; [20],1.03
same,normalised cell number,[6]; [21],1.13
same,fold change,[7]; [22],0.986 (inactive)
same,fold change,[7]; [23],0.958
same,cell count,[7]; [24],1840
same,cell count,[7]; [25],1870
CO[C@H](C(=O)[C@@H](O)[C@@H](C)O)[C@@H]1Cc2cc3cc(O[C@H]4C[C@@H](O[C@H]5C[C@@H](O)[C@H](O)[C@@H](C)O5)[C@@H](O)[C@@H](C)O4)c(C)c(O)c3c(O)c2C(=O)[C@H]1O[C@H]1C[C@@H](O[C@H]2C[C@@H](O[C@H]3C[C@](C)(O)[C@H](O)[C@@H](C)O3)[C@H](O)[C@@H](C)O2)[C@H](O)[C@@H](C)O1,parasite load remaining,[3],-0.08% (active)
same,viability,[3],93%
same,red/green cell ratio (normalised),[6],0.96 (inactive)
same,normalised cell number,[6]; [20],0.29
same,normalised cell number,[6]; [21],0.28
same,fold change,[7]; [22],0.97 (inactive)
same,fold change,[7]; [23],0.963
same,cell count,[7]; [24],2240
same,cell count,[7]; [25],2320
same,z-score,[9]; [26],7.83 (active)
same,z-score,[9]; [27],-1.51
same,z-score,[11],-1.89 (inactive)
OCc1ccccc1,red/green cell ratio (normalised),[6],0.94 (inactive)
same,normalised cell number,[6]; [20],1.12
same,normalised cell number,[6]; [21],1.05
same,fold change,[7]; [22],0.891 (inactive)
same,fold change,[7]; [23],0.934
same,cell count,[7]; [24],8280
same,cell count,[7]; [25],9290
same,remaining NAD,[10],10 nM (inactive)
CC(O)CC(C)(C)O (configuration not stated),red/green cell ratio (normalised),[6],0.94 (inactive)
same,normalised cell number,[6]; [20],1
same,normalised cell number,[6]; [21],0.94
same,fold change,[7]; [22],0.91 (inactive)
same,fold change,[7]; [23],0.891
same,cell count,[7]; [24],8730
same,cell count,[7]; [25],9590
same,remaining NAD,[10],10 nM (inactive)
CCCCC(CC)CCC(CC(C)C)OS(=O)(=O)O (configuration not stated),red/green cell ratio (normalised),[6],0.93 (inactive)
same,normalised cell number,[6]; [20],1.15
same,normalised cell number,[6]; [21],1.07
same,fold change,[7]; [22],0.913 (inactive)
same,fold change,[7]; [23],0.896
same,cell count,[7]; [24],8490
same,cell count,[7]; [25],9300
same,remaining NAD,[10],10 nM (inactive)
Cc1cc(-c2ccc(N=Nc3ccc4c(S(=O)(=O)O)cc(S(=O)(=O)O)c(N)c4c3O)c(C)c2)ccc1N=Nc1ccc2c(S(=O)(=O)O)cc(S(=O)(=O)O)c(N)c2c1O,red/green cell ratio (normalised),[6],0.96 (inactive)
same,normalised cell number,[6]; [20],0.99
same,normalised cell number,[6]; [21],0.95
same,fold change,[7]; [22],0.905 (inactive)
same,fold change,[7]; [23],0.718
same,cell count,[7]; [24],8810
same,cell count,[7]; [25],9740
same,remaining NAD,[10],10 nM (inactive)
CCCCCCCC/C=C\CCCCCCCC(=O)O,red/green cell ratio (normalised),[6],1.2 (inactive)
same,normalised cell number,[6]; [20],0.8
same,normalised cell number,[6]; [21],0.96
same,fold change,[7]; [22],0.965 (inactive) and 1.03 (inactive)
same,fold change,[7]; [23],0.674 and 0.77
same,cell count,[7]; [24],8820 and 6040
same,cell count,[7]; [25],9140 and 5860
same,remaining NAD,[10],10 nM (inactive)
NC(N)=NCC1COC2(CCCCC2)O1 (configuration not stated),survival,[2],5.58 (inactive)
same,parasite load remaining,[3],70.3% (inactive)
same,viability,[3],91.8%
same,red/green cell ratio (normalised),[6],1.08 (inactive)
same,normalised cell number,[6]; [20],1.11
same,normalised cell number,[6]; [21],1.2
same,fold change,[7]; [22],0.907 (inactive)
same,fold change,[7]; [23],1.21
same,cell count,[7]; [24],9550
same,cell count,[7]; [25],10500
same,z-score,[9]; [26],0.764 (inactive)
same,z-score,[9]; [27],0.202
same,remaining NAD,[10],10 nM (inactive)
CC(C)Nc1ncccn1,red/green cell ratio (normalised),[6],0.89 (inactive)
same,normalised cell number,[6]; [20],1.16
same,normalised cell number,[6]; [21],1.03
same,fold change,[7]; [22],0.885 (inactive)
same,fold change,[7]; [23],0.978
same,cell count,[7]; [24],8370
same,cell count,[7]; [25],9450
same,remaining NAD,[10],10 nM (inactive)
CC(C)N1CCN(c2ccc(OC[C@H]3CO[C@](Cn4cncn4)(c4ccc(Cl)cc4Cl)O3)cc2)CC1,parasite load remaining,[3],37.3% (inactive)
same,viability,[3],97.4%
same,red/green cell ratio (normalised),[6],0.77 (inactive)
same,normalised cell number,[6]; [20],1.12
same,normalised cell number,[6]; [21],0.87
same,fold change,[7]; [22],0.864 (inactive)
same,fold change,[7]; [23],1.54
same,cell count,[7]; [24],9020
same,cell count,[7]; [25],10400
same,z-score,[9]; [26],-0.379 (inactive)
same,z-score,[9]; [27],0.124
same,remaining NAD,[10],10 nM (inactive)
